# Source: PubChem
# CHT block – inhibitors of human choline transporter CHT. CHT-expressing cells, membrane potential dye, choline response; stronger effect = lower value. B-score at 10 µM. 0.86% of 310,000 active;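 active = B-score over 3 SD under the library average, and starting fluorescence ratio not unusually high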;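 note: choline stimulus applied at its EC90 after an EC20 pre-addition; B-score computed on integrated fluorescence ratio after choline addition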
# Target sequence (Q9GZV3 whole entry, looked up): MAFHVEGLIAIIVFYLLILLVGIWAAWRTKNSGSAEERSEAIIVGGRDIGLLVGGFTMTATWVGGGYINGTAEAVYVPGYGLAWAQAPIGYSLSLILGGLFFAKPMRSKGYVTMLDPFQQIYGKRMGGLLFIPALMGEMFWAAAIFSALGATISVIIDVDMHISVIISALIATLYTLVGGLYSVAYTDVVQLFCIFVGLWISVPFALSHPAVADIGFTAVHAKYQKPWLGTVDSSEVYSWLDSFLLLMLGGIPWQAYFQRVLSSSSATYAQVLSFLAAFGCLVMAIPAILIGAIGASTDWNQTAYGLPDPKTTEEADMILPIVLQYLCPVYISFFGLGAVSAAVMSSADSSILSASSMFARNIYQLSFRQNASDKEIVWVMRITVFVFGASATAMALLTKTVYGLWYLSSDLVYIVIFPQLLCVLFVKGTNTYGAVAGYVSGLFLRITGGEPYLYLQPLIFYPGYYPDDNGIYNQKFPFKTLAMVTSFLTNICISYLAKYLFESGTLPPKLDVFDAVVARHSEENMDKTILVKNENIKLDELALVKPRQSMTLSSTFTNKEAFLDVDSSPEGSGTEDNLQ
# SUMO Mot1 rescue – yeast Mot1-301 growth rescue at high temperature, primary screen, SUMOylation pathway inhibitor project, S. cerevisiae, ATP luminescence, 38.5C | 1% of 320,000 active | growth rescue, % at 18.8 µM | S. cerevisiae Mot1-301 growth rescue; percent above DMSO median, 100 means doubled;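 active = every valid replicate shows activation above 250% relative to neutral control wells; inactive = the rest, any valid replicate at or below 250%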;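 note: OY570 slx delta 5 strain wells were the positive control but not used for scaling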
# NALP1 yeast inh – NALP1 inflammasome inhibitors in reconstituted yeast, colorimetric, S. cerevisiae, triplicate retest | S. cerevisiae NALP1/ASC/caspase-1 growth, X-gal OD620, 72 h | inhibition, % at 10 µM | 0.61% of 280,000 active | AID 2071, 2009; in the data active = inhibition mostly above about 24%, no sharp cut-off; inactive = mostly below about 32%
# Bfl-1 A1 inh – caspase 3/7 activation in MEF A1-2A-BIM cells, primary screen, A1 inhibitor project, cell-based, luminescence, HTS; AID 2462, 2010; 0.066% of 330,000 active; Caspase-Glo 3/7 luminescence, 3 h; percent of clofoctol response, vehicle zero; caspase activation, % (test concentration not listed);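 active = over half of replicate activation scores above 10%, or exactly half above 10 with the replicate mean above 10; inconclusive = replicate mean below 10 yet half the replicates above 10; inactive = over half of replicates below 10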
# CHT PAM – CHT positive allosteric modulators, primary screen, cell-based, membrane potential dye, choline EC20. B-score at 10 µM. CHT-expressing cells; stronger effect = higher value; LV-AA mutant CHT in HEK293 cells. 0.49% of 310,000 active. High affinity choline transporter 1 (Homo sapiens), Q9GZV3;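 active = initial fluorescence not abnormally high and integrated response B-score, plate-corrected, over 3 SD above library mean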
# NLRP3 yeast inh – NALP3 inflammasome inhibitors in reconstituted yeast, primary screen, luminescence, uHTS; 0.39% of 330,000 active; inhibition, % at 10 µM; Yeast reconstituted NLRP3/ASC/caspase-1, beta-gal luminescence, 24 h; AID 2825, 2010;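 active = inhibition of 50% or more; inactive = inhibition below 50%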;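 note: plate controls were induced DMSO wells for no effect and uninduced yeast grown without galactose for full effect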
# CHT act confirm – CHT activators, confirmation, cell-based, membrane potential dye, duplicate | CHT-expressing cells, membrane potential dye fluorescence (FDSS); % of choline EC20–EC90 response window; HEK293 expressing CHT LV-AA mutant; choline added at its EC20 | 91% of 2,500 active | activation, % at 10 µM | shares compounds with CHT PAM;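 active = primary screen active, with duplicate mean activation above negative control mean plus 3 SD, cut at about 11% in these data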
# HEK293 MP dye – membrane potential response in parental HEK293 cells, counter-screen for CHT activator project, cell-based, membrane potential dye; 62% of 2,500 active; AID 623908, 2012; membrane potential dye fluorescence (FDSS); measured after EC20 choline addition; ratio readout change at 10 µM, hits read low; shares compounds with CHT PAM;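 active = duplicate-averaged ratio beyond 3 SD from buffer wells, up or down, though filed actives are nearly all decreases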
# Active calls of the source: *; i = inactive; ? = inconclusive; . = no result shown. The list is not random: actives were taken first. Their share in the collection is about 3%.
SMILES,CHT block,SUMO Mot1 rescue,NALP1 yeast inh,Bfl-1 A1 inh,CHT PAM,NLRP3 yeast inh,CHT act confirm,HEK293 MP dye
COc1cccc(CSc2ccc(S(=O)(=O)N3CCOCC3)cc2C(=O)NCC2CCCO2)c1OC (configuration not stated),i,-10,-3,0,i,5,.,.
CN1CCN(Cc2nc3c(c(=O)n(C)c(=O)n3C)n2CCCc2ccccc2)CC1,i,76,25,0,8*,-7,48*,-36*
Cc1noc(C)c1S(=O)(=O)Nc1ccc2c(c1)CC(=O)N([C@H](C)CO)C[C@H](C)[C@@H](CN(C)CC1CC1)O2,.,3,.,1,.,5,.,.
CC1(C)CC(N2CCCC2)=CC(=[N+]2CCCC2)C1,i,9,16,-1,8.6*,-7,58*,-34*
c1ccc2c(c1)N1CCCN=C1N2CCN1CCCCC1,i,22,10,0,9.5*,-3,31*,-72*
COC(=O)c1ccc(OC)c(CSc2nnc(COc3cccc(C)c3)o2)c1,i,-4,6,0,i,24,19*,i
COc1ccc(OC)c(C(c2nnnn2Cc2ccccc2)N2CCN(C3CCCCC3)CC2)c1 (configuration not stated),i,5,6,1,i,21,10*,i
O=C(NCCN1CCCC1)c1cccc(Cl)c1,i,11,-15,0,i,17,.,.
N#C/C(=C\c1ccc(C#N)cc1)C(=O)c1ccccc1,i,43,13,1,i,.,.,.
Brc1ccc2nc(-c3cccs3)c(NCC3CCCO3)n2c1 (configuration not stated),i,-13,-2,-1,6.7*,23,10,i
CC1CCCCC1NC(=O)COC(=O)c1ccc2c(c1)NC(=O)CS2 (configuration not stated),.,-8,.,0,.,15,.,.
CCOc1cc(OCC)cc(C(=O)NCc2ccco2)c1,i,1,13,1,i,13,.,.
Nc1c(-c2cccc([N+](=O)[O-])c2)nc2ccccn12,i,-11,24,-3,i,27,53*,-50*
O=S(=O)(c1cc(Cl)ccc1Cl)N1CCN2CCCC2C1 (configuration not stated),i,-32,11,0,i,19,.,.
O=[N+]([O-])c1ccc(C[n+]2cccc3ccccc32)cc1,i,40,-3,1,8.1*,1,47*,-46*
CNC(=O)/C(C#N)=C/c1c(N2CCN(C)CC2)nc2c(C)cccn2c1=O,i,5,26,0,i,-20,58*,-56*
COC(=O)CNC(c1ccccc1)c1cc(C)ccc1NC(=O)c1cccc(Cl)c1 (configuration not stated),i,0,29,0,6.9*,11,43*,i
COc1ccc(OC)c(NC(=O)NNC(=O)COc2ccc(F)cc2F)c1,i,-14,-2,-1,i,7,.,.
O=C(OCc1ccc([N+](=O)[O-])cc1)c1cc(=O)c2ccccc2o1,i,-9,28,0,i,-4,.,.
COc1ccc(CNC(=O)CCS(=O)(=O)c2cc3c(cc2Cl)NC(=O)CO3)cc1,i,3,13,2,i,17,.,.
CN1CCN(NC(=O)c2cc(-c3ccc(Cl)s3)nc3ccccc23)CC1,i,-2,24,0,i,9,7,-37*
O=C(c1cc(S(=O)(=O)NCc2ccco2)ccc1Br)N1CCOCC1,.,18,.,0,.,6,.,.
COc1ccc2c(=O)cc(-c3cccnc3)oc2c1OC,i,-2,0,0,7.6*,22,79*,-72*
COc1ccc(CCNC(=O)COC(=O)c2sc(C)nc2C)cc1,.,.,.,.,.,11,.,.
COc1cccc(-c2cn(C[C@H]3CC[C@@H]([C@@H]4CC[C@H](Cn5cc(-c6cccc(OC)c6)nn5)O4)O3)nn2)c1,i,1,-16,2,7*,-2,15*,i
SMILES,CHT block,SUMO Mot1 rescue,NALP1 yeast inh,Bfl-1 A1 inh,CHT PAM,NLRP3 yeast inh,CHT act confirm,HEK293 MP dye
CCCOc1ccc(-c2cc(C(F)(F)F)c(C#N)c(SCC(=O)O)n2)cc1,i,0,-6,0,i,5,.,.
COc1ccc(-n2c(-c3ccc(Br)cc3)c[n+]3c2CCCCC3)cc1,i,-2,-5,0,11*,16,62*,i
CCc1ccc(-n2c(O)cnc2Nc2nc(C)cc(C)n2)cc1,i,19,-16,0,i,9,.,.
Cc1ccc2c(c1)[C@H]1[C@H](CO2)[C@H](c2ccccc2)[C@]2(C)C(=O)Nc3ccc(Cl)cc3C(=O)N12,.,191,.,0,.,-4,.,.
Cc1cc(OCC(=O)NC2CC(C)(C)NC(C)(C)C2)c2c(C)c(C)c(=O)oc2c1,i,337,27,0,9.2*,-6,49*,-48*
CC(C)C[C@@H](COc1ccccc1)N1CCN(Cc2ccccc2)CCC1=O,i,5,4,0,6.3*,10,16*,i
NS(=O)(=O)c1ccc(CCNC(=O)Cc2cccs2)cc1,i,106,11,1,i,14,.,.
CCOC(=O)C1(CCOC)CCN(C(=O)c2ccc(CSC)o2)CC1,i,-10,8,1,i,15,.,.
CCOC(=O)N1CCN(C(=O)CNC(=O)c2nn(-c3ccc(OC)c(Cl)c3)c(=O)c3ccccc23)CC1,i,-17,10,1,i,5,.,.
COc1ccc(C(=O)Nc2nnc(-c3ccco3)s2)cc1,i,5,44,-7,i,6,.,.
CCn1cc(C(=O)OCC(=O)Nc2c(C)n(C)n(-c3ccccc3)c2=O)c(=O)c2ccc(C)nc21,i,-20,-5,1,11*,-5,78*,-72*
O=C(O)c1ccc(C(=O)Nc2ccc(F)cc2)cc1,i,-6,.,-10,i,9,.,.
CC(C)Oc1ccc(CN2CCC(n3nccc3NC(=O)C3CC3)CC2)cc1,i,6,9,0,i,8,.,.
